The record followed here is PubChem BioAssay (Tox21).

Inconclusive results are not listed. Entries that show only a call come without a potency. Activity calls are given as the source filed them. Unless noted, calls come from the whole dose curve.
Potency is the fitted concentration of half-maximal effect.

The test system of the first experiment is estrogen-related receptor alpha (ERRalpha) with PGC-1alpha coactivator, human. Kind of experiment: qHTS assay to identify small molecule antagonists of the estrogen related receptor signaling pathway with the pleiotropic PPARgamma coactivator (PGC) (AID 1224821). Note: nearly all actives have a fitted effect of over 50% in size. To be noted: ERR/PGC reporter cell line, luciferase, antagonist mode; series mostly up to 46.1 µM. An outline of the steps: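 A PGC/ERR cell line supplied by NTP is seeded, allowed 6 h at 37 C, and treated with test compounds in DMSO for 18 h. Signal is then measured as luciferase luminescence using One-Glo.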
Background: In qHTS, concentration-response curves come from the screen itself.
Take `CCCN(CCc1ccccc1)C1CCc2c(O)cccc2C1` (stereo not given): the Potency result is “inactive”.
Still for that read-out and setting: to `O=C(O)Cc1ccc(O)c(O)c1` belongs “inactive”.
On the same count and under the same terms, the entry for `S=C(S)OC1CC2CC1C1CCCC21` (stereo not given) is “inactive”; for `[Li+]` it is “inactive”.
On the same count and under the same terms, the figure for `Nc1nc(N)c2nc(CNc3ccc(C(=O)NC(CCC(=O)O)C(=O)O)cc3)cnc2n1` (stereo not given) is 0.0619 µM (active); for `CN1CCc2ccccc2Cc2[nH]c3ccccc3c2CC1` it is “inactive”; for `NCC(O)C1CCCCCCC1` (stereo not given) it is “inactive”.
Consider `O=C(O)C1CCCN(CCC=C(c2ccccc2)c2ccccc2)C1` (stereo not given), for which the Potency result is “inactive”.
On the same count and under the same terms, the entry for `CCCCC#Cc1nc(NC)c2ncn([C@@H]3O[C@H](CO)[C@@H](O)C3O)c2n1` (stereo not given in full) is “inactive”; for `N[C@@H](CS(=O)O)C(=O)O` it is “inactive”; for `O=C1NC(=O)C(c2ccccc2[N+](=O)[O-])=C1Nc1ccc(O)c(Cl)c1` it is “inactive”.
Still for that read-out and setting: to `Nc1ncnc2c1nc(Br)n2C1OC2COP(=O)(O)O[C@@H]2C1O` (stereo not given in full) belongs “inactive”; to `COc1ccccc1CNCCCCCCNCCCCCCCCNCCCCCCNCc1ccccc1OC`, “inactive”; to `O=c1c(O)c(-c2cc(O)c(O)c(O)c2)oc2cc(O)cc(O)c12`, “inactive”.
For `Cc1cc2c(cc1Cl)N(C(=O)Nc1ccnc3ccccc13)CC2`, the Potency entry is “inactive”.
Same read-out and setting: the entry for `Cc1cn([C@H]2CC(N=[N+]=[N-])[C@@H](CO)O2)c(=O)[nH]c1=O` (stereo not given in full) is “inactive”; for `CN1[C@@H](CC(=O)c2ccccc2)CCC[C@H]1C[C@H](O)c1ccccc1` it is “inactive”.
The same measure, in the same setting: to `NCC1OC(OC2C(O)[C@@H](OC3C(O)C(N)CC(N)C3OC3OC(CO)C(O)C(O)C3N)O[C@@H]2CO)C(N)C(O)C1O` (stereo not given in full) belongs “inactive”; to `O=C(O)C1CCCNC1` (stereo not given), “inactive”; to `O=C(Nc1ccc2[nH]ncc2c1)C1CCC1`, “inactive”.
On the same count and under the same terms, to `CCCCOc1cc(CC2CNC(=O)N2)ccc1OC` (stereo not given) belongs “inactive”; to `O=Nc1c(-c2c(O)[nH]c3cc(Br)ccc23)[nH]c2ccccc12`, “inactive”.
In the case of `CNCCC=C1c2ccccc2CCc2ccccc21`, the Potency result was “inactive”.
Still for that read-out and setting: the entry for `CC(C)C[C@H](NC(=O)[C@H](O)[C@H](N)Cc1ccccc1)C(=O)O` is “inactive”; for `CCNC(=O)[C@H]1O[C@@H](n2cnc3c(N)nc(NCCc4ccc(CCC(=O)O)cc4)nc32)[C@H](O)C1O` (stereo not given in full) it is “inactive”.
Still for that read-out and setting: the entry for `O=C1Cc2c([nH]c3ccc(Br)cc23)-c2ccccc2N1` is “inactive”.
With `Cc1nc(N=Nc2ccc(C(=O)O)cc2)c(COP(=O)(O)O)c(C=O)c1O`, the Potency result is “inactive”.
On the same count and under the same terms, to `O=c1ccn([C@@H]2O[C@H](COP(=O)(O)OP(=O)(O)O)[C@@H](O)[C@H]2O)c(=O)[nH]1` belongs “inactive”.
`O=C(N[C@@H](Cc1ccccc1)C(=O)CCl)OCc1ccccc1`: the Potency is 16.8 µM (active).
The same measure, in the same setting: to `NC(=O)c1ccc2[nH]ccc2c1` belongs “inactive”; to `CCCCCCCCCCCCCCCCCC(=O)OC(CC(=O)O)C[N+](C)(C)C` (stereo not given), “inactive”; to `CS(=O)(=O)c1cccc(CNc2nc(Nc3ccc4c(c3)CCC(=O)N4)ncc2C(F)(F)F)c1`, “inactive”.
For `O=[N+]([O-])c1cccc2cn[nH]c12`, the Potency result was “inactive”.
The same measure, in the same setting: the entry for `CN=C(N)NCCC[C@H](N)C(=O)O` is “inactive”.
With `NCCC1CCCC(CCN)N1` (stereo not given), the Potency entry was “inactive”.
For `CC(O)C(O)[C@H]1CNc2nc(N)[nH]c(=O)c2N1` (stereo not given in full), the Potency result is “inactive”.
Still for that read-out and setting: the entry for `CCCCCC[C@@H]([C@@H](C)O)n1cnc2c(N)ncnc21` is “inactive”; for `NC(=O)CC[C@H](N)C(=O)O` it is “inactive”; for `NC(=O)C(=O)O` it is “inactive”.
The same measure, in the same setting: the entry for `CCC(=O)N1CCN(C(=O)c2ccccc2)CC1` is “inactive”.

System in the next experiment: not listed separately
The experiment can be described thus: qHTS assay to identify small molecule antagonists of the estrogen related receptor signaling pathway with the pleiotropic PPARgamma coactivator (PGC) cell viability counter screen (AID 1224822; active = well fitted cell-killing curve with a large enough effect in the repeat runs;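 note: viability read after 17.5 h compound exposure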). To be noted: ERR/PGC reporter cell line viability counter screen; series mostly up to 46.1 µM. The method in brief: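 17.5 h compound treatment of PGC/ERR cells at 37 C; readout CellTiter-Fluor fluorescence; run alongside the PGC/ERR antagonist screen to flag cytotoxic compounds.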
On to `CCCN(CCc1ccccc1)C1CCc2c(O)cccc2C1` (stereo not given), for which the Potency entry was “inactive”.
On the same count and under the same terms, to `O=C(O)Cc1ccc(O)c(O)c1` belongs “inactive”; to `S=C(S)OC1CC2CC1C1CCCC21` (stereo not given), “inactive”.
On the same count and under the same terms, to `[Li+]` belongs “inactive”.
On the same count and under the same terms, to `Nc1nc(N)c2nc(CNc3ccc(C(=O)NC(CCC(=O)O)C(=O)O)cc3)cnc2n1` (stereo not given) belongs “inactive”; to `CN1CCc2ccccc2Cc2[nH]c3ccccc3c2CC1`, “inactive”.
As for `NCC(O)C1CCCCCCC1` (stereo not given), the Potency entry is “inactive”.
The same measure, in the same setting: to `O=C(O)C1CCCN(CCC=C(c2ccccc2)c2ccccc2)C1` (stereo not given) belongs “inactive”; to `CCCCC#Cc1nc(NC)c2ncn([C@@H]3O[C@H](CO)[C@@H](O)C3O)c2n1` (stereo not given in full), “inactive”; to `N[C@@H](CS(=O)O)C(=O)O`, “inactive”.
The same measure, in the same setting: the entry for `O=C1NC(=O)C(c2ccccc2[N+](=O)[O-])=C1Nc1ccc(O)c(Cl)c1` is “inactive”; for `Nc1ncnc2c1nc(Br)n2C1OC2COP(=O)(O)O[C@@H]2C1O` (stereo not given in full) it is “inactive”.
Regarding `COc1ccccc1CNCCCCCCNCCCCCCCCNCCCCCCNCc1ccccc1OC`, the Potency entry is “inactive”.
Still for that read-out and setting: the entry for `O=c1c(O)c(-c2cc(O)c(O)c(O)c2)oc2cc(O)cc(O)c12` is “inactive”.
Still for that read-out and setting: to `Cc1cc2c(cc1Cl)N(C(=O)Nc1ccnc3ccccc13)CC2` belongs “inactive”; to `Cc1cn([C@H]2CC(N=[N+]=[N-])[C@@H](CO)O2)c(=O)[nH]c1=O` (stereo not given in full), “inactive”; to `CN1[C@@H](CC(=O)c2ccccc2)CCC[C@H]1C[C@H](O)c1ccccc1`, “inactive”.
Same read-out and setting: to `NCC1OC(OC2C(O)[C@@H](OC3C(O)C(N)CC(N)C3OC3OC(CO)C(O)C(O)C3N)O[C@@H]2CO)C(N)C(O)C1O` (stereo not given in full) belongs “inactive”; to `O=C(O)C1CCCNC1` (stereo not given), “inactive”.
Consider `O=C(Nc1ccc2[nH]ncc2c1)C1CCC1`, for which the Potency result is “inactive”.
Consider `CCCCOc1cc(CC2CNC(=O)N2)ccc1OC` (stereo not given), for which the Potency entry is “inactive”.
Still for that read-out and setting: the figure for `O=Nc1c(-c2c(O)[nH]c3cc(Br)ccc23)[nH]c2ccccc12` is 11.4 µM (active).
Still for that read-out and setting: the entry for `CNCCC=C1c2ccccc2CCc2ccccc21` is “inactive”.
In the case of `CC(C)C[C@H](NC(=O)[C@H](O)[C@H](N)Cc1ccccc1)C(=O)O`, the Potency result was “inactive”.
`CCNC(=O)[C@H]1O[C@@H](n2cnc3c(N)nc(NCCc4ccc(CCC(=O)O)cc4)nc32)[C@H](O)C1O` (stereo not given in full): the Potency result is “inactive”.
The same measure, in the same setting: to `O=C1Cc2c([nH]c3ccc(Br)cc23)-c2ccccc2N1` belongs “inactive”; to `Cc1nc(N=Nc2ccc(C(=O)O)cc2)c(COP(=O)(O)O)c(C=O)c1O`, “inactive”; to `O=c1ccn([C@@H]2O[C@H](COP(=O)(O)OP(=O)(O)O)[C@@H](O)[C@H]2O)c(=O)[nH]1`, “inactive”.
Still for that read-out and setting: to `O=C(N[C@@H](Cc1ccccc1)C(=O)CCl)OCc1ccccc1` belongs 16.8 µM (active).
With `NC(=O)c1ccc2[nH]ccc2c1`, the Potency entry was “inactive”.
The same measure, in the same setting: to `CCCCCCCCCCCCCCCCCC(=O)OC(CC(=O)O)C[N+](C)(C)C` (stereo not given) belongs “inactive”; to `CS(=O)(=O)c1cccc(CNc2nc(Nc3ccc4c(c3)CCC(=O)N4)ncc2C(F)(F)F)c1`, “inactive”; to `O=[N+]([O-])c1cccc2cn[nH]c12`, “inactive”.
With `CN=C(N)NCCC[C@H](N)C(=O)O`, the Potency entry is “inactive”.
Same read-out and setting: the entry for `NCCC1CCCC(CCN)N1` (stereo not given) is “inactive”.
Still for that read-out and setting: to `CC(O)C(O)[C@H]1CNc2nc(N)[nH]c(=O)c2N1` (stereo not given in full) belongs “inactive”; to `CCCCCC[C@@H]([C@@H](C)O)n1cnc2c(N)ncnc21`, “inactive”; to `NC(=O)CC[C@H](N)C(=O)O`, “inactive”.
Same read-out and setting: to `NC(=O)C(=O)O` belongs “inactive”; to `CCC(=O)N1CCN(C(=O)c2ccccc2)CC1`, “inactive”.
